High-throughput results from PubChem.
Six1-Eya2 blk = qHTS Assay for Inhibitors of the Six1/Eya2 Interaction. Homeobox protein SIX1 (Homo sapiens) + Protein phosphatase EYA2 (Homo sapiens), …. AlphaScreen GST-Six1/His-Eya2 binding, biochemical; stronger effect = lower value. activity change, % (concentration not given with the values). 360,000 compounds, 0.56% hits. AID 651725, 2012; in the data active = activity change below about -65%; inconclusive = mostly about -30% to -63%; also: % is scaled to controls: 0 for no effect and ±100 for the full control effect
Target sequence (O00167 whole entry, looked up): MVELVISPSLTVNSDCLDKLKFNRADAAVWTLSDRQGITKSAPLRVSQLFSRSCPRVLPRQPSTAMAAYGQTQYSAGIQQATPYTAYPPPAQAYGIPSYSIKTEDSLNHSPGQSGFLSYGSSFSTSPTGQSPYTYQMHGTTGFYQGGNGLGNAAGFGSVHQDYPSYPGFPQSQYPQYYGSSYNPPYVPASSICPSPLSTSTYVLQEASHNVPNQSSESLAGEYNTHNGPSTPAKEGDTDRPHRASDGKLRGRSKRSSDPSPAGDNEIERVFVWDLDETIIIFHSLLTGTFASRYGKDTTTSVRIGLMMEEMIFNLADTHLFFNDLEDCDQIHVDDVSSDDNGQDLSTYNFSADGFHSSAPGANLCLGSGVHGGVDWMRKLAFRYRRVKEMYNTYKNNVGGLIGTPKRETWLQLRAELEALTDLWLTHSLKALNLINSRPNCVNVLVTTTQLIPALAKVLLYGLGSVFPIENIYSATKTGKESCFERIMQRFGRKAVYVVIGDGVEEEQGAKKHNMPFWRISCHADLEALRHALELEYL
Target sequence (Q15475 whole entry, looked up): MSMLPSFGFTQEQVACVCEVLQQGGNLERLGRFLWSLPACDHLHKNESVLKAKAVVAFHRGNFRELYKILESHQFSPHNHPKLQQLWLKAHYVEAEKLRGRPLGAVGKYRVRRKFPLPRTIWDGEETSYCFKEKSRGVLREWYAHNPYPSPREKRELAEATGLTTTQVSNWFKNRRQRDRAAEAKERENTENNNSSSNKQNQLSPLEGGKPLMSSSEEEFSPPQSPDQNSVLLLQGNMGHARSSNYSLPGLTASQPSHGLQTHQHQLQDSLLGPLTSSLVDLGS
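Compounds are tested against tagged Six1 and Eya2 proteins bridged by glutathione donor and nickel acceptor beads; after a one-hour incubation at 37 °C without light, AlphaScreen emission is recorded.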
CtBP-E1A inh = qHTS Assay for Inhibitors of the CtBP/E1A Interaction; CtBP / adenovirus E1A interaction (AlphaScreen); AlphaScreen GST-E1A/His-CtBP binding, 1536-well; stronger effect = lower value; activity change, % (no concentration beside the values); 340,000 compounds, 0.49% hits; in the data active = activity change below about -65%; inconclusive = mostly about -30% to -63%; also: % is scaled to controls: 0 for no effect and ±100 for the full control effect
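GST-E1A and His-tagged CtBP (125 nM each as 5X stock) were preincubated with pin-transferred compound for 2 h at 37 °C in the dark, then glutathione donor and nickel acceptor beads were added for 1 h before AlphaScreen reading.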
RORg inh = qHTS for inhibitors of ROR gamma transcriptional activity. 310,000 compounds, 5.4% hits. Potency, µM (titrated, usually from 53.6 µM), for inactives: at the highest dose activity change, negative = inhibition, hits mostly inhibitors. Drosophila S2 Gal4-RORgamma UAS-luciferase reporter, 20 h; also: potency is read from the fitted curve at half-maximal effect; % is scaled to controls: 0 for no effect and ±100 for the full control effect; nearly all actives have a fitted effect of over 60% in size
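Read-out: Photinus luciferase luminescence; inhibitors lower reporter signal. Insect Schneider cells with Gal4-ROR gamma fusion under metallothionein promoter, UAS reporter; 700 uM final copper sulfate induction, 20 hr, ambient temperature.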
p53 reactivator = qHTS assay for re-activators of p53 using a Luc reporter. H1299 p53-A138V BP100-luciferase reporter, luminescence, 24 h. Potency, µM (highest dose often 92.2 µM), for the others: top-dose activity change, positive = activation, most hits filed as activators. 320,000 compounds, 0.063% hits. AID 504706, 2011; also: potency is read from the fitted curve at half-maximal effect; % of control where 0% means no effect; nearly all actives have a fitted effect of over 45% in size
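p53-null H1299 cells stably carrying temperature-sensitive p53-A138V and a BP100-luciferase reporter were pinned with compounds (4-point, 1:5 series) and held 24 hrs at 37 deg C. Luminescence was read 10 min after detection reagent.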
VP16 counter = VP16 counterscreen qHTS for inhibitors of ROR gamma transcriptional activity; Drosophila S2 Gal4-VP16 UAS-luciferase, luminescence, 20 h; Potency, µM (series often up to 53.6 µM), for the others: at the highest dose activity, negative = inhibition, actives largely listed as inhibitors; 310,000 compounds, 3.5% hits;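 also: Gal4-VP16 expression switched on by copper sulfate through the metallothionein promoter; potency is read from the fitted curve at half-maximal effect; % is scaled to controls: 0 for no effect and ±100 for the full control effect; nearly all actives have a fitted effect of over 50% in size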
Active calls of the source: *; ? = inconclusive; . = no result given; [ ] = dose if it differs, or a comment. Only some compounds are listed: those with a hit (about 5.4% of all), similar ones and a draw of the others. Unless noted, calls follow the shape of the dose curve; as a rule, active = well fitted curve in the direction sought with a large enough effect; inconclusive = small, poorly fitted or top-dose-only effect, or another doubt; inactive = no such curve, though single readings can be large; an effect the other way counts as inactive or inconclusive.

SMILES	Six1-Eya2 blk	CtBP-E1A inh	RORg inh	p53 reactivator	VP16 counter
Cc1ccc(N=Nc2c(C)[nH]n(C(N)=S)c2=O)cc1	17	-10	0.32µM*	3%	0.89µM*
COc1ccc(/C=N/NC(=S)Nc2ccccc2[N+](=O)[O-])cc1O	?	-18	5.6µM*	.	3.2µM*
CCCc1nc2ccccc2c(=O)n1/N=C/c1ccccc1O	?	15	2.5µM*	9%	10µM*
CCOc1cc(N2CCOCC2)c(OCC)cc1NC(=O)CN1C(=O)NC(C)(c2ccc(OC)cc2)C1=O (configuration not stated)	-4	-1	.	.	.
Cc1[nH]n(-c2ccccc2)c(=O)c1N=Nc1ccc(C(N)=O)cc1	1	9	37%	2%	-7%
CC(NC(=O)COC(=O)CNS(=O)(=O)/C=C/c1ccccc1)c1ccccc1 (configuration not stated)	14	.	.	-3%	.
Cc1ccc(CC(=O)Nc2nc3c(s2)CCCC3)cc1	-3	-5	-20%	?	10%
COc1ccc(CN(C)C[C@@H]2OCc3cnnn3CCCC(=O)N([C@H](C)CO)C[C@H]2C)cc1	6	5	.	.	.
O=C(NCc1cccnc1)c1ccc(NC(=O)c2ccc([N+](=O)[O-])cc2)cc1	-1	-1	4%	-2%	-6%
CCCCc1ccc(NC(=S)N2CCN(C)CC2)cc1	-3	.	11µM*	?	?
O=C(Nc1ccc(Cc2ccncc2)cc1)c1ccc(S(=O)(=O)N2CCOCC2)cc1	1	0	-41%	-2%	7.1µM*
COc1cccc(-c2ccc(NC(=O)C3CCCN(Cc4nccn4C)C3)cc2)c1 (configuration not stated)	-24	0	5µM*	-9%	?
Cc1cc(CN(C)C(=O)c2cc(COc3ccc4ncccc4c3)on2)on1	-4	8	7.9µM*	-1%	3.2µM*
CC[C@H]1O[C@H](C)CC2=C1C(=O)OC(C)(C)O2	6	2	.	.	.
CCCN(CCC)C(=O)CSc1nc2n[nH]c(C)c2c(=N)n1-c1ccc(OC)cc1	-3	10	?	7%	?
O=C(CCCN1C(=O)/C(=C/c2ccccc2)SC1=S)Nc1cccc(O)c1	-4	.	?	-12%	7.1µM*
CCOC(=O)/C(C#N)=C/c1ccc(OC(=O)c2ccccn2)cc1	-87*	-3	?	2%	?
Cn1c(=O)c(=O)n(C)c2cc(S(=O)(=O)CCC(=O)Nc3ccccc3C(F)(F)F)ccc21	-11	-8	.	.	.
Cc1cc(C)cc(C(O)c2ncc(-c3ccccc3)[nH]2)c1 (configuration not stated)	-6	-9	.	.	.
O=C(N/C(=C/c1cccnc1)C(=O)N1CCCCCC1)c1cccc(Br)c1	-7	-1	10µM*	7%	?
O=S(=O)(c1ccccc1)N1CCN(C2CCCCCCC2)CC1	-4	1	13µM*	-26%	-3%
Cc1occc1C(=O)NNC(=O)c1ccccc1Br	1	4	6%	24%	-14%
N#C/C(=C\c1ccccc1[N+](=O)[O-])C(=O)NC1CCCCC1	-3	-19	?	-13%	8.9µM*
Cc1ccccc1-c1ccc2ncnc(-n3ccnc3)c2c1	.	.	11µM*	.	13µM*
COc1ccc2c(c1)OC(=O)CC2c1ccccc1C (configuration not stated)	.	.	-11%[96.6 µM]	.	-2%[96.6 µM]
CC1(C)C(=O)Nc2ccccc2N1C(=O)COC(=O)CNS(=O)(=O)c1ccc(Br)cc1Cl	-11	.	.	.	.
CCC(=O)NNC(=O)CCC(=O)Nc1cccc(Cl)c1C	5	.	26%	-1%	4%
COc1ccccc1CCNC(=O)c1c(N)[nH]c(C(=O)c2ccccc2)c1-c1ccc(Br)cc1	-19	-7	.	.	.
